# Screening data: PubChem BioAssay, National Center for Advancing Translational Sciences (NCATS)
# Only some compounds are listed: those with a hit (about 14% of all), similar ones and a draw of the others.
# HCMV antiviral: inhibitors of human cytomegalovirus. AID 1259415. hit rate 4.5% among 410,000. HFF cells, HCMV-luciferase reporter, 72 h; hits give low values. activity change, negative = inhibition, % at 57.5 µM; in the data active means activity change below about -60%; inconclusive means no clear call, values can overlap the other calls; inactive means above about -39%
#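 Screen run at 2 compound doses on HFFs infected with reporter HCMV, MOI 1 PFU/cell. Luciferase activity from cell lysates at 72 h post infection gave inhibition relative to buffer-only and Salinomycin wells.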
# Marburg entry inh: Marburg virus entry inhibition; Marburg virus pseudotyped entry inhibition, cell reporter; Potency, µM (highest dose often 37.8 µM), usual class: inhibitors; hit rate 1.8% among 300,000; calls by dose curve; tested in HEK293 cells
# Pf growth 48h: P. falciparum growth inhibition at 48 hours (one generation); Potency, µM (titrated, usually from 28.7 µM), usual class: inhibitors; hit rate 5.9% among 310,000; P. falciparum luciferase growth in erythrocytes, 48 h; AID 504832
#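 Luminescence readout; reporter = integrated firefly luciferase in P. falciparum. RBC culture at 2% hematocrit, 0.1% parasitemia final, 37 C/5% CO2; decreased signal taken as growth inhibition.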
# Lassa entry inh: blocks Lassa virus binding to or entry into cells; Potency, µM (doses to about 37.9 µM), usual class: inhibitors; AID 540256; Lassa virus pseudotype entry inhibition, cell reporter; hit rate 1.2% among 300,000; calls by dose curve; tested in HEK293 cells; further: nearly all actives have a fitted effect of over 50% in size
# Pf growth 96h: inhibits malaria parasite growth, 96 h; hit rate 6.9% among 320,000; P. falciparum luciferase reporter growth, 96 h; AID 504834; Potency, µM (series often up to 28.7 µM), most hits filed as inhibitors
#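 P. falciparum expressing integrated firefly luciferase grown in erythrocytes (2% hematocrit, 0.05% parasitemia final) with compounds for 96 hours at 37 C, 5% CO2. Growth inhibition read as loss of luminescence after adding luciferase detection reagent.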
# HCV inhibitor: blocks hepatitis C virus. Huh7.5.1 HCVcc-Cre infection, luciferase reporter, 44 h. Potency, µM (doses to about 41.8 µM), hits mostly inhibitors. hit rate 3.4% among 340,000. AID 651820
#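 Infectious HCV cell culture screen: compound-treated cells (1,000/well, pre-plated 4 h) are infected with HCVcc-Cre at roughly 0.5 moi and grown 44 h. Infection is quantified by luciferase signal after 15 min substrate incubation at room temperature.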
# A number is an active result; – = inactive; ? = inconclusive; · = no result given; [ ] = another dose, or the depositor's remark. Unless noted, the call rests on the fitted dose curve; in most records, active means well fitted inhibition curve with a large enough effect; inconclusive means small, poorly fitted or top-dose-only effect, or another doubt; inactive means no such curve, though single readings can be large or run the other way.
SMILES,HCMV antiviral,Marburg entry inh,Pf growth 48h,Lassa entry inh,Pf growth 96h,HCV inhibitor
COc1ccc(/C=N/Nc2cc(C)nc3c(C)cccc23)cc1,–,·,?,·,–,13µM
O=C(Cn1ncc2ccsc2c1=O)N1CCN(c2ccccc2)CC1,–,–,·,–,·,·
O=C(c1cc(C(=O)NCc2ccccc2)c(=O)n(Cc2ccccc2)c1)c1cc(Cl)ccc1O,–,?,2.3µM,?,0.66µM,?
C(=N\N1CCN(c2ccccn2)CC1)/c1ccccn1,–,–,–,–,–,–
CC(C)CCNC(=O)c1cc(C(=O)c2cc(F)ccc2O)cn(CCC(C)C)c1=O,–,–,1.47µM,–,?,?
O=C(Cn1cc(C(F)(F)F)ccc1=O)Nc1cc(S(=O)(=O)N2CCOCC2)ccc1Cl,–,–,–,–,–,–
COc1cc(/C=N/Nc2nc(C)cc(C)n2)ccc1OC(=O)c1ccco1,–,–,–,?,?,–
COc1cc(/C=C/C(=O)c2ccc3c(c2)OCO3)cc(OC)c1OC,·,·,–,·,?,?
N#Cc1ccccc1OCC(=O)Nc1ccc2c(c1)OCO2,–,·,·,·,·,·
Oc1ccc(COC2CCN(Cc3ccccc3)C2)c2cccnc12 (centres undefined),·,·,8.3µM,·,12µM,·
Nc1cc(-c2ccccc2)nn1S(=O)(=O)c1ccc(F)cc1,?,·,·,·,10.4µM,10µM
Cn1c(N)c(C(=O)COC(=O)c2cc(-c3ccco3)nc3ccccc23)c(=O)n(Cc2ccccc2)c1=O,·,–,?,–,9.3µM,–[8.37 µM]
CC1CCCCC1NC(=O)COc1ccccc1C#N (centres undefined),–,·,–,·,–,–
CCOC(=O)c1c(C)nc(C(Cl)(Cl)Cl)nc1N,–,–,13µM,–,–,–
N=c1n(CCN2CCCCC2)c2ccccc2n1CC(=O)c1cccs1,–,?,11.7µM,?,10.4µM,?
CCCCN(C(=O)c1ccc(N2CCCC2=O)cc1)c1c(N)n(CCC)c(=O)[nH]c1=O,–,·,–,·,–,–
CC(C)[C@H](NC(=O)c1ccc(Cl)cc1)C(=O)OCC(=O)N1CCN(c2ccccc2)CC1,–,–,·,–,·,?
COc1cccc(NC(C)C(=O)Nc2cc([N+](=O)[O-])ccc2Cl)c1 (centres undefined),–,?,–,?,15µM,?
O=C1NCCc2onc(-c3ccc(Br)cc3)c21,–,·,·,·,·,·
COC(=O)C1=C(C)N(C2CCCCC2)C(=O)C1,–,–,–,–,1.9µM,–
COc1ccc(NC(=O)[C@@H]2CCCN2C(=O)[C@@H]2Cc3ccccc3CN2C(=O)OC(C)(C)C)cc1,–,–,12µM,?,12µM,–
CCOc1ccc(-c2c(C#N)c(N)nc3sc(C(=O)c4ccccc4)c(N)c23)cc1,?,·,–,·,?,–
CCOC(=O)C1=C(CNCCc2ccc(Cl)cc2)NC(=O)NC1c1ccc2c(c1)OCO2 (centres undefined),–,?,7.4µM,?,·,?
CCN(CC)CCNC(=O)Cc1nn(Cc2ccccc2)c(=O)c2ccccc12,–,–,–,–,–,–
O=[N+]([O-])c1ccc(CS(=O)Cc2ccccc2)cc1 (centres undefined),–,–,·,–,·,–
SMILES,HCMV antiviral,Marburg entry inh,Pf growth 48h,Lassa entry inh,Pf growth 96h,HCV inhibitor
CC(=O)Nc1ccc(N2CCN(c3ccc(C(F)(F)F)cn3)CC2)nc1,–,?,–,–,–,?
Cc1ccc(CCNc2ccc3ccccc3c2)cn1,-63,?,·,?,·,–
O=C(CCc1ccccc1)NC(c1cccs1)c1cc(Cl)c2cccnc2c1O (centres undefined),-101.8,?,0.415µM,2.82µM,–,1µM
CCC1CN(C(=O)N2CCC(C(=O)NCc3cccc(F)c3)CC2)c2ccccc2O1 (centres undefined),–,·,?,·,9.3µM,?
COC(=O)c1cn(NC(=O)c2ccc(OC)c(OC)c2)c(=O)c2ccccc12,–,?,?,–,13µM,–
O=C(O)CNS(=O)(=O)c1ccc(-c2ccccc2)cc1,·,–,·,·,–,·
COC(=O)[C@@]12C[C@@H](CC(=O)NCCc3ccccc3OC)C(=O)N(Cc3ccco3)C1=CCC(C)(C)C2,–,·,·,·,·,·
O=C1CN(C(=O)COC(=O)c2ccc(N3CCCCCC3)c([N+](=O)[O-])c2)c2ccccc2N1,–,–,?,–,6.6µM,?
CCOC(=O)c1cc(S(=O)(=O)N2CCN(c3ccc(C(C)=O)cc3)CC2)[nH]n1,–,·,·,–,·,·
CSc1nnc(C)c(=O)[nH]1,–,–,–,–,15µM,–
CCOc1ccc(-c2cc(N)n(S(=O)(=O)c3ccc(OC)c(OC)c3)n2)cc1,-60.2,–,·,·,?,22.4µM
COc1ccc(-c2cn3nc(N4CCCC(C(=O)NCc5ccccc5OC)C4)sc3n2)cc1 (centres undefined),–,·,·,–,·,·
CC1(C)CN2C(c3ccc(Cl)cc3)N2C1 (centres undefined),-75,–,·,–,–,–
COc1ccc(-c2c(C#N)c(N)nc3sc(C(=O)c4ccccc4)c(N)c23)cc1,?,–,9.3µM,–,–,?
COc1ccc(C(=O)/C=C/c2ccc(OC(=O)c3cc(OC)c(OC)c(OC)c3)cc2)cc1,–,?,2.94µM,?,4.65µM,?
O=C(CN1C(=O)COc2ccccc21)Nc1ccccc1F,–,·,–,·,–,–
COc1ccc(OC)c(CCNC(=O)c2ccc(CS(=O)Cc3ccc(Cl)cc3)o2)c1 (centres undefined),–,·,–,·,?,10µM
CCO[C@H]1C[C@@H](c2ccc(CC)cc2)N(S(=O)(=O)c2ccc(C)cc2)C2CC(c3ccc(CC)cc3)N(S(=O)(=O)c3ccc(C)cc3)CC21 (some centres undefined),–,·,·,·,·,·
COCCN(Cc1cc2cc(C)ccc2[nH]c1=O)S(=O)(=O)c1ccc(Cl)cc1,-92.0,·,–,·,–,?
C=CCOc1ccc(C(=O)Nc2ccccc2C(=O)NCc2cccnc2)cc1,–,–,12µM,?,–,–
C[C@H](CO)N1C[C@H](C)[C@H](CN(C)Cc2cncnc2)Oc2cc(Br)ccc2S1(=O)=O,–,·,·,·,·,·
COc1ccc(C#Cc2ccc3c(=O)c4ccccc4n(C)c3c2)cc1,·,·,–,·,8.28µM,–
Cc1cccc(C)c1NC(=O)C(c1ccccc1)N1CCN(C)CC1 (centres undefined),–,·,·,·,·,·
CCCCn1nc(C(=O)NC2CCCCCC2)c2ccccc2c1=O,–,?,·,–,·,–
COc1ccc(-c2cc(CNC(=O)CCl)on2)cc1,-63,?,2.9µM,?,1.5µM,?
SMILES,HCMV antiviral,Marburg entry inh,Pf growth 48h,Lassa entry inh,Pf growth 96h,HCV inhibitor
CCCS(=O)(=O)NC(=O)C1(C)CCN(C(=O)c2cc(F)ccc2C)C1 (centres undefined),–,·,·,·,·,·
CC1(C)N=C(c2ccccc2)C(c2ccccc2)=N1,–,–,·,–,·,–
COc1ccc(C#Cc2c(C=O)n(C)c3ccccc23)cc1,–,·,?,·,?,10µM
COc1ccc(OC)c(NC(=O)Cn2c(=O)n(-c3cccc(C)c3)c(=O)c3c2c2cc(C)ccc2n3C)c1,–,?,·,–,·,·
Cc1ccc(O)c(C(=O)c2cc(C(=O)NCCc3ccccc3)c(=O)n(CCc3ccccc3)c2)c1,–,?,1.9µM,?,1.5µM,?
CC(C)CC(=O)NC(c1ccccc1)c1c(O)ccc2ccccc12 (centres undefined),–,?,?,–,?,–
c1ccc(-c2nnc(CN3CCCc4ccccc43)o2)cc1,–,?,?,–,·,?
